# Results from PubChem BioAssay (NCI).
# About 83,000 compounds went through this panel and 20% of them were active in at least one assay; those are over-represented in the sample as a whole.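 Cell lines were cultured in 96-well plates, exposed to a single compound concentration, and assessed for percent growth 48 hours later.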 Activity calls are given as the source filed them. How the source made its calls: active means growth percent below 10; inactive means the rest.
# Tested on: MDA-MB-468 breast
# Assay: NCI-60 one-dose screen, 48 h (100 = growth as untreated, 0 = no growth, -100 = all killed)
# Details: 10 µM unless noted
row,Structure (SMILES),growth
1,COc1cc2cc(Oc3ccc(NC(=O)c4ccccc4)cc3)c(C)nc2cc1OC,98.4% (inactive)
2,CC1(C)CC[C@]2(CO)CC[C@]3(C)C(=CC[C@@H]4[C@@]5(C)CCNCC(C)(C)[C@@H]5CC[C@]43C)[C@@H]2C1,-33.1% (active)
3,CCOc1c(C#N)nnc2c(C#N)c(NC(=O)c3ccccc3)nn12,103% (inactive)
4,COc1cc2cc(Oc3ccc(NC(=O)Nc4ccccc4)cc3)c(C)nc2cc1OCCN1CCCCC1,79.5% (inactive)
5,N#CCCc1ccc(O)cc1,104% (inactive)
6,Cc1ccccc1OC(=O)c1cccc(Cl)c1,107% (inactive)
7,CCOc1ccc(Nc2nc(-c3ccc4c(c3)NC(=O)CO4)cs2)cc1,17.8% (inactive)
8,O=[N+]([O-])c1ccc(S(=O)(=O)OCCCCOS(=O)(=O)c2ccc([N+](=O)[O-])cc2)cc1,92.2% (inactive)
9,COc1ccc(-c2c(-c3ccc(OC)c(O)c3)cnc3ncnn23)cc1,109% (inactive)
10,C=CC(=O)Nc1ccc(Oc2nccc(Nc3nnc(-c4ccc(C)cc4)s3)n2)cc1,111% (inactive)
11,O=C(Nc1ccc(-n2cc(-c3ccncc3)c(-c3ccc(O)c(Cl)c3)n2)cc1)c1ccc(Cl)c(C(F)(F)F)c1,27.5% (inactive)
12,CN(C)CC(=O)c1ccc2cc(Br)c3ccccc3c2c1,72.1% (inactive)
13,C[C@@H](C[C@H](CCO)c1cc(C(F)(F)F)cc(C(F)(F)F)c1)c1ccc2ccccc2c1,83.9% (inactive)
14,Cc1ccc2nc(Cl)c(Cn3nnnc3SCc3ccccc3)cc2c1,90.4% (inactive)
15,CC(=O)Nc1ccc(S(=O)(=O)N/N=C(\C)c2ccc(C)cc2C)cc1,112% (inactive)
16,Cc1ccc(-c2nn(C)c(=O)c3noc(-c4ccc(C)cc4)c23)cc1,19.8% (inactive)
17,CS(=O)(=O)c1ccc(-c2nn(-c3ccccc3)cc2/C=N/NC(=O)c2ccncc2)cc1,99% (inactive)
18,CC1(C)CC2=C3C=C[C@@H]4[C@@]5(C)CCC(=O)C(C)(C)[C@@H]5CC[C@@]4(C)[C@]3(C)CC[C@@]2(C(=O)O)CC1=O,74.2% (inactive)
19,CN(C)c1ncc(-c2ccc(C(F)(F)F)cc2)c(NC2CCCCCC2)n1,29.5% (inactive)
20,O=C(CCN1C(=O)/C(=C/c2ccccc2F)SC1=S)N1CCOCC1,24.7% (inactive)

row,Structure (SMILES),growth
1,COC1=CC(c2ccc[nH]2)=N/C1=C\c1[nH]c(C)c(C(=O)OCc2ccccc2)c1C,-83.2% (active)
2,CCCC(=O)NC(c1cccnc1)c1cc(Cl)c2cccnc2c1O (centres undefined),30.2% (inactive)
3,O=C1Nc2c(ccc(Cl)c2Cl)/C1=C/c1ccc(O)cc1,62% (inactive)
4,CN(C)c1ccc2cc3c(cc2c1)Oc1ccccc1N3.[Cl][Zn][Cl],-10.4% (active)
5,O=c1c2cccc(Cl)c2sc2c(NCCCNCCO)nc3ccccc3c12,-19.5% (active)
6,CCN(CC)C(=O)/C=C(/C)c1ccccc1,87.6% (inactive)
7,CCCCNC(=O)c1cc(NCc2cc(O)ccc2O)ccc1O,93.6% (inactive)
8,C=C1C(=O)O[C@H]2[C@H]1CC/C(COC(=O)NCc1ccc(Cn3c(=O)sn(CCCI)c3=O)cc1)=C\CC[C@@]1(C)O[C@@H]21,-28.8% (active)
9,CN(C)C1CCN(Cc2ccc(NC(=O)c3cncc(C#Cc4cnc(N)c5ncccc45)c3)cc2C(F)(F)F)CC1,67% (inactive)
10,COc1ccc(-c2nn(-c3cccc(Cl)c3)cc2-c2c(C#N)c(N)n(N)c(=O)c2C#N)cc1,56.1% (inactive)
11,CCCC(=O)CC(C)=O.CCCC(=O)CC(C)=O.[Cu],107% (inactive)
12,COc1ccc(/C=C2\C(=O)N(C(=O)c3csc(NC(C)=O)n3)N=C2C)cc1,112% (inactive)
13,CC[C@]12CC(C(=O)OC)=C3Nc4ccccc4[C@@]34CCN(C14)[C@@H]1c3cc4c(cc3O[C@@H]1[C@H]2O)NC1=C(C(=O)OC)C[C@@]2(CC)C3N(CC[C@@]143)C[C@H]1O[C@H]12 (some centres undefined),-35.7% (active)
14,Nc1ccc(/C=N/Nc2ccnc3c(N)cccc23)c2cccnc12,-38.4% (active)
15,CC[C@]12C=CCN3CC[C@@]4(c5ccc(OC)cc5N(C)[C@H]4[C@@](O)(C(=O)OC)[C@@H]1OC(=O)CCCN1CCOCC1)[C@@H]32,108% (inactive)
16,CCn1c2ccc(O)cc2c2c(C)c3c[n+](C(C)C)ccc3c(C)c21,-19.7% (active)
17,CCOc1ccccc1C(=O)OCC(=O)Nc1cccc(S(=O)(=O)N(C)C)c1,84.7% (inactive)
18,Cc1nc(NC(=S)Nc2ccc(F)cc2)sc1C(=O)NNC(=S)Nc1ccc(F)cc1,44.6% (inactive)
19,CCCc1cc2cc(-n3nc(CC)c4c3CC(C)(C)CC4=O)cc(NC3CCC(O)CC3)c2c(=O)[nH]1 (centres undefined),-22.7% (active)
